Screens deposited in PubChem BioAssay by Columbia University Molecular Screening Center.
IL1B cytotox = HUVEC cytotoxicity counter-screen, IL-1B stimulated. HUVEC cell count loss, Hoechst imaging. cell count reduction, % at 2 µM. hit rate 0.41% among 94,000. AID 845;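 active means cell count reduction more than 3 SD above the screen-wide mean, cut at about 70% in these data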;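 further: normalized per plate to untreated control cells as the no-loss baseline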
IL1B NFkB inh = blocks IL-1B driven NFkB nuclear translocation in HUVEC cells. hit rate 0.43% among 94,000. HUVEC IL-1B NFkB p65 nuclear translocation imaging. AID 796. inhibition, % at 2 µM;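 active means inhibition above about 30% together with a positive call from visual inspection of the well image, limit read from the data; inconclusive means inhibition above a set limit but visual check negative; inactive means inhibition not above a set limit, visual check negative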;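 further: nuclear over cytoplasmic p65 intensity ratio measured by imaging; 0% = IL-1B stimulated DMSO wells and 100% = unstimulated DMSO wells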
VCAM1 TNFa inh = reduces TNF alpha induced VCAM1 expression in HUVEC; HUVEC TNFa-induced VCAM-1 immunofluorescence, high-content imaging; hit rate 0.48% among 95,000; inhibition, % at 2 µM; AID 802;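 active means inhibition above the batch mean plus 3 SD, with images confirmed as a hit by eye, cut at about 37% in these data; inconclusive means inhibition above that limit but hit not confirmed in images; inactive means inhibition not above that limit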;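 further: 0% = TNF-stimulated DMSO wells and 100% = unstimulated control wells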
TNFa cytotox = HUVEC cytotoxicity counter-screen, TNF alpha stimulated; cell count reduction, % at 2 µM; HUVEC TNFalpha-stimulated, Hoechst cell count, imaging; hit rate 0.17% among 93,000;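 active means cell count reduction exceeding the screen mean by over 5 SD, scaled to untreated wells per plate, cut at about 78% in these data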;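 further: cells counted after 24 h of TNF alpha exposure following the 1 h pretreatment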
NFkB transloc pot = enhances IL-1B driven NFkB nuclear translocation; HUVEC IL-1B NFkB p65 nuclear translocation imaging; activation, % at 2 µM; hit rate 0.3% among 94,000; AID 819;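 active means activation above 40%, about the mean plus 3 SD, also judged a hit on visual image review; inconclusive means activation above 40% but not a hit on visual review; inactive means activation not above 40% and no visual hit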;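 further: percent activation is computed from the nuclear over cytoplasmic p65 intensity ratio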
* marks the source's active call; other numbers are inactive results; ? = inconclusive; / = no result given. This is a sample that favours compounds with a hit; in the whole collection about 1.5% have one here.

SMILES	IL1B cytotox	IL1B NFkB inh	VCAM1 TNFa inh	TNFa cytotox	NFkB transloc pot
COc1ccc(C2C(=O)N(CCc3ccccc3)CC(=O)N2C2CCCCC2)cc1 (configuration not stated)	/	/	16.7	-6.0	/
C=CCc1ccccc1OCC(O)CN(C(C)C)C(C)C (configuration not stated)	-1.5	-21.3	0.3	0.4	21.3
OCCCCCNc1ncnc2ccccc12	-23.0	-21.0	2.1	-14.3	21.0
CC(/C=N/NC(=O)c1n[nH]c2c1CCC2)=C\c1ccccc1	6.2	-31.0	66.8*	69.6	31.0
O=c1c(-c2ccnn2-c2cccc(Cl)c2)cnc2n1CCS2	-3.8	-8.2	19.9	-6.7	8.2
O=C(c1ccco1)N1CCN(c2ncnc3c2nnn3Cc2ccccc2Cl)CC1	19.6	3.6	12.1	9.4	-3.6
Cc1ccccc1-c1nc(CN2CCC(C(=O)NCCCN3CC(C)CC(C)C3)CC2)c(C)o1 (configuration not stated)	3.6	0.6	42.8*	-8.1	-0.6
COc1ccc(C2=Nn3c(nnc3-c3ccccc3OC)SC2)cc1OC	-90.4	29.1	47.5*	54.9	-29.1
OCCCCNc1cccc2ccccc12	-89.2	16.5	43.3*	-20.5	-16.5
COc1ccc(S(=O)(=O)Nc2cc(OC)c(NC(=O)c3ccco3)cc2OC)cc1	-14.4	-43.1	6.2	-26.7	43.1*
O=c1[nH]ncn2cccc12	-16.3	-18.2	-11.9	16.4	18.2
CCn1c(SCCC#N)nnc1-c1ccncc1	27.6	-10.7	-0.5	-20.2	10.7
C=CCc1cccc2cc(C(=O)O)c(=O)oc12	/	/	-11.4	0.9	/
CC1=CC(C)(C)N(S(=O)(=O)c2ccc(C)cc2)c2cc(C)ccc21	27.9	0.5	38.2*	58.0	-0.5
c1ccc2c(c1)CCOC2CNCCCN1CCCCC1 (configuration not stated)	-30.8	2.1	8.7	-13.8	-2.1
O=C(O)COc1ccc(=O)n(-c2ccccc2)n1	-57.1	-12.9	-1.0	-17.9	12.9
O=C(Nc1nnc(C2CCCO2)s1)c1cccs1 (configuration not stated)	70.1*	37.0*	16.7	-1.0	-37.0
CCC(C)(CC(=O)N(C)CCC#N)c1ccccc1 (configuration not stated)	83.7*	25.9	10.4	-14.8	-25.9
O=C(NCc1ccccc1)C1(c2ccccc2)CCN(S(=O)(=O)c2ccccc2)CC1	-76.6	-24.5	3.7	-31.3	24.5
CCOC(=O)CSc1nc(C)c(C(=O)OCC)s1	-14.7	-4.5	-36.4	/	4.5
COc1ccc(Cl)c(NC(=O)Nc2c(C)n(-c3ccccc3)c(=O)n2C)c1	-2.1	-13.1	94.0*	9.2	13.1
COc1cc(C2Nc3ccc4ncccc4c3C3=C2C(=O)CCC3)cc(OC)c1O (configuration not stated)	16.7	12.0	91.2*	-18.0	-12.0
Nc1nc2ccc(O)cc2s1	-33.1	35.1*	23.5	-10.0	-35.1
O=C(NCC(=O)N(Cc1ccccc1)C(C(=O)NC1CCCC1)c1ccncc1)c1ccco1 (configuration not stated)	20.4	10.5	17.4	-4.8	-10.5
Cc1ccc(Cn2c(=O)cc(C(=O)O)c3ccccc32)cc1	-6.3	10.8	-3.9	-13.3	-10.8
SMILES	IL1B cytotox	IL1B NFkB inh	VCAM1 TNFa inh	TNFa cytotox	NFkB transloc pot
COc1ccc(OC)c(NS(=O)(=O)c2ccc(N3CCCC3=O)cc2)c1	/	/	40.9*	63.6	/
O=C(CCC1CCCCC1)Nc1c2c(nn1-c1ccc(F)cc1)CS(=O)C2 (configuration not stated)	75.9*	4.9	-2.2	-5.5	-4.9
O=C(Cn1c(C(=O)NCCCN2CCOCC2)cc2sccc21)c1ccccc1	-1.2	4.7	20.8	-22.2	-4.7
Cc1ccc(C)c(N2CCN(C(=O)CC3Sc4ccccc4NC3=O)CC2)c1 (configuration not stated)	78.8*	4.9	-2.9	-17.7	-4.9
COc1cccc(NS(=O)(=O)c2ccc3[nH]cc(C(=O)NCCC(C)C)c(=O)c3c2)c1	90.9*	19.1	-4.8	-22.3	-19.1
O=C(CCCCCN1C(=O)c2ccccc2C1=O)Nc1nccs1	-14.6	-3.1	50.1*	69.2	3.1
CCC(C)(C(=O)NC1CCCCC1)N(Cc1ccco1)C(=O)Cc1cccs1 (configuration not stated)	8.0	-6.3	13.7	-13.0	6.3
CCOC(=O)c1cnn(-c2ccccc2)c1-n1cccc1C(=O)C(=O)Nc1ccc(OC)cc1	94.2*	-9.4	-13.7	-26.2	9.4
CN(C)c1ccc(NC(=O)CSc2nc3ccccc3c(=O)n2C2CCCCC2)cc1	-15.7	6.2	-6.2	2.8	-6.2
CC1(C)CC(=O)C(C(=S)Nc2ccccc2)=C(NCCN2CCOCC2)C1	-17.7	-0.2	-11.0	-29.6	0.2
O=C(CCCCCN1C(=O)c2ccccc2C1=O)Nc1ccccc1	/	/	8.9	-23.9	/
O=C(CSc1nnc(Cc2cc(=O)[nH]c(=O)[nH]2)n1-c1ccccc1)NCC1CCCO1 (configuration not stated)	92.8*	14.7	14.7	-25.1	-14.7
CC1(C)CC(=O)C2=C(C1)N(Cc1ccccc1)C(=O)C2(O)C(F)(F)F (configuration not stated)	0.7	3.9	3.5	38.1	-3.9
CCn1c(Sc2nc(C)nc3scc(-c4cccs4)c23)n[nH]c1=O	2.0	-5.6	18.5	1.3	5.6
O=C1c2ccccc2NC(c2ccncc2)N1c1ccccn1 (configuration not stated)	-6.4	61.8*	-19.0	30.9	-61.8
O=C(NCc1cn2ccccc2n1)c1ccc(Br)o1	35.2	31.6*	2.5	0.4	-31.6
CCc1c(C(=O)N2CCOCC2)csc1C	91.2*	97.8*	7.1	-1.2	-97.8
C=CCc1cccc2cc(C(=O)OCC(=O)c3ccccc3)c(=O)oc12	86.3*	-10.3	18.2	5.9	10.3
Cc1ccc(C2Oc3ccccc3C3=C2C(c2cccs2)n2ncnc2N3)cc1 (configuration not stated)	87.6*	7.1	3.5	-30.5	-7.1
C=CCSc1nc2ccccc2n1C(=O)/C=C/c1cc(OC)c(OC)c(OC)c1	-2.0	13.8	92.3*	9.6	-13.8
CCCCOC(=O)Nc1ccc(C(=O)OC)cc1	-9.9	-2.0	9.5	-17.5	2.0
Cc1cccn2cc(-c3ccccc3)nc12	-6.9	5.4	-10.2	16.4	-5.4
Cn1c(CCNC(=O)c2cccs2)nnc1SCC(=O)Nc1nc(-c2ccccc2)cs1	0.0	-0.8	13.4	6.7	0.8
Cc1ccc(S(=O)(=O)Cn2nnnc2C(c2ccccc2)N2CCN(c3ncccn3)CC2)cc1 (configuration not stated)	-4.5	-4.2	-19.9	-5.1	4.2
C/C(=N\O)c1ccc(N2C(=O)C3CC=C(Cl)CC3C2=O)cc1 (configuration not stated)	92.1*	4.8	-14.7	-27.5	-4.8
O=C(CCn1c(=O)oc2ccccc21)N1CCN(c2ccccc2F)CC1	-4.2	-7.0	41.0	80.4*	7.0
CC(C)(C)c1ccc(C(=O)N2CCC(C(=O)NCc3ccncc3)CC2)cc1	93.5*	100.0*	14.0	3.1	-100.0
Cc1ccc(Cl)cc1NC1=C/C(=N\S(=O)(=O)c2cccs2)c2ccccc2C1=O	2.6	-41.0	90.6*	27.7	41.0*
